# From PubChem BioAssay
# Hits are enriched below; roughly 21% of the tested compounds scored in any of these assays.
# CHX counter: counter-screen hit for Shiga toxin inhibitors, cycloheximide; max response, %; AID 2314; cell reporter, cycloheximide protein synthesis inhibition counterscreen; 300,000 compounds, 12% hits; in the data active = max response mostly above about 13%, no sharp cut-off; inactive = mostly below about 14%; note: read at 38.3 µM for the half of the compounds with a filed dose; 0% is about no effect
# NS1 function inh: inhibitors of influenza NS1 protein function | Potency, µM (top dose mostly 46.1 µM), without a hit: at the highest dose activity, positive = more growth | AID 2326 | 270,000 compounds, 0.4% hits; note: potency is the fitted concentration of half-maximal effect; actives are rising curves; nearly all actives have a fitted effect of over 50% in size
#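 OD600 was taken as the measure of yeast growth restored by compound in an NS1-expressing S. cerevisiae strain. Cells had been washed out of glucose medium and diluted 1:100 into galactose -URA medium, pH 6.0.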
# Pf growth 96h: P. falciparum growth inhibition at 96 hour, primary screen for plastid delayed-death inhibitors | P. falciparum luciferase reporter growth, 96 h | Potency, µM (doses to about 28.7 µM), for inactives: top-dose activity change, negative = inhibition, most hits filed as inhibitors | 320,000 compounds, 6.9% hits; active = well fitted inhibition curve with a large enough effect; inconclusive = small, poorly fitted or top-dose-only effect, or another doubt; inactive = no such curve, though single readings can be large or run the other way; note: potency is the fitted concentration of half-maximal effect; % is set by controls: 0 for no effect and ±100 for the full control effect
#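 Two-generation exposure (96 h) targets delayed-death phenotype. Reporter parasites carrying integrated firefly luciferase, in red cells at 2% hematocrit and 0.05% parasitemia final, kept at 37 C, 5% CO2; luminescence loss indicates inhibition.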
# Shiga inhibitor: inhibitors of Shiga toxin in Vero cells | Vero cells, Shiga toxin protein synthesis inhibition reporter | inhibition, % at 38.7 µM | 290,000 compounds, 9.2% hits | AID 2315; in the data active = inhibition mostly above about 28%, no sharp cut-off; inactive = mostly below about 43%; note: 0% is about no effect
# Pf growth 48h: P. falciparum growth inhibition at 48 hours (one generation); P. falciparum luciferase growth in erythrocytes, 48 h; Potency, µM (highest dose often 28.7 µM), for inactives: at the highest dose activity change, negative = inhibition, hits mostly inhibitors; 310,000 compounds, 5.9% hits; AID 504832; active = well fitted inhibition curve with a large enough effect; inconclusive = small, poorly fitted or top-dose-only effect, or another doubt; inactive = no such curve, though single readings can be large or run the other way; note: potency is the fitted concentration of half-maximal effect; % is set by controls: 0 for no effect and ±100 for the full control effect
#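 Read-out is firefly luciferase luminescence from an integrated reporter in P. falciparum, so falling signal marks reduced parasite growth. Infected erythrocytes were at 2% hematocrit and 0.1% parasitemia (final) in Albumax-supplemented RPMI 1640.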
# SARS PLpro yeast: inhibitors of SARS-CoV papain-like protease in yeast | AID 485353 | S. cerevisiae expressing SARS-CoV PLpro, growth rescue | Potency, µM (top dose mostly 32.9 µM), inactives show at the top dose activity, positive = growth rescue, most hits filed as activators | 330,000 compounds, 0.19% hits; note: potency is the fitted concentration of half-maximal effect; 0% is about no effect; nearly all actives have a fitted effect of over 55% in size
# Numbers without * were called inactive; u = inconclusive; x = no result shown. Unless noted, calls come from the whole dose curve.
SMILES,CHX counter,NS1 function inh,Pf growth 96h,Shiga inhibitor,Pf growth 48h,SARS PLpro yeast
Cc1ccc(Nc2nc(C)cs2)cc1,53.6*,8.1%,u,124.7*,262.5%,-0.2%
Cc1ccc(-c2cc(C(=O)N3CCN(c4ncccn4)CC3)c3ccccc3n2)cc1,49.1*,-88.4%,12.5%,52.7,u,-8.8%
Cc1ccc(C2=C(O)c3ccccc3C(=O)C2=O)cc1,-2.8,-90.9%,10.0%,-5.5,u,-10.5%
COC(=O)Cn1c(SCc2ccccc2)nc2ccccc21,18.5*,-15.6%,31.4%,48.4,x,-9.3%
Cc1ccc(C(=O)OCC(=O)N2C(C)CCCC2C)cc1S(=O)(=O)N1CCOCC1 (centres undefined),x,x,-2.4%,x,-14.2%,3.0%
CC(C(=O)Nc1ccc2c(c1)OCCO2)N(C)Cc1c(F)cccc1Cl (centres undefined),26.3,x,22.2%,25.0,2.1%,-6.8%
CCOc1ccc(C(=O)NCC(=O)OCc2ccc(F)cc2Cl)cc1,-3.9,-14.9%,-10.3%,-7.1,3.3%,-12.6%
Cc1ccccc1C(=O)NCCCc1ccccc1,39.1*,-21.0%,u,139.8*,72.2%,2.5%
CCOC(=O)N/N=C/C=C/c1ccccc1[N+](=O)[O-],21.8*,1.7%,u,73.4*,0.0%,1.4%
COc1ccc(C(CNC(=O)C(CCSC)NC(=O)c2ccccc2Cl)N2CCOCC2)cc1 (centres undefined),x,x,10.7%,x,14.1%,4.9%
CCN1CCN(c2ccc(Cl)cc2NC(=O)c2ccco2)CC1,x,x,u,x,u,-4.8%
CCc1nnc(NC(=O)c2ccc3ccccc3n2)s1,45.1*,x,-38.3%,70.0*,-46.1%,2.1%
O=C(Nc1n[nH]c(=S)s1)c1ccc2ccccc2c1,33.9*,4.8%,214.2%,69.4*,156.1%,0.1%
O=C(Nc1ccc2c(c1)OCO2)O[C@@H]1C[C@H]2CCC(=O)N3CC[C@@H](C1)[C@@H]23,2.9,25.7%,u,2.4,u,-3.7%
O=C(O)C(=Cc1ccnc2ccccc12)C(=O)O,x,-3.1%,x,x,x,x
Cc1cc(=O)n2[nH]cc(-c3ccccc3)c2n1,1.1,27.9%,9.28µM*,-3.3,0.9%,-2.7%
COc1ccccc1OC(=O)CCc1nc2ccccc2s1,25.1,x,-12.9%,36.1,10.4µM*,2.5%
CNc1ncc(C(=O)c2ccc(-c3ccccc3)cc2)s1,44.5*,-3.3%,63.5%,63.8*,92.5%,-2.8%
CN(C)CCNC=C(C(=O)Nc1ccc(Cl)cc1Cl)C(=O)Nc1ccc(Cl)cc1Cl,-4.3,3.3%,1.85µM*,7.0,3.29µM*,-12.5%
CC(C)Oc1cccc(-c2cc(C(=O)N3CCN(c4ncccn4)CC3)c3ccccc3n2)c1,42.8*,1.7%,9.28µM*,68.2*,x,1.5%
CCOC(=O)N1CCN(C(=O)c2ccc3c(c2)N(Cc2ccccc2)CCS3)CC1,-3.3,-1.2%,11.7µM*,-0.9,u,0.8%
CCOC(=O)C1CCCN(C(=O)c2ccco2)C1 (centres undefined),0.7,6.7%,u,14.4,2.3%,12.5%
COc1ccc(CCNC(=O)CNS(=O)(=O)c2cccs2)cc1OC,-2.6,1.0%,x,-4.9,1.5%,-1.2%
COCC1CCCCN1C(=O)c1ccc2oc(CCc3ccccc3)nc2c1 (centres undefined),37.2*,-8.8%,u,93.6*,26.0%,-0.4%
COc1ccc(-c2ccc(C3C4C=CCC(C)C4C(=O)N3Cc3ccccc3)c(F)c2)cc1 (centres undefined),20.2,x,x,12.5,x,x
CC(C)(C)c1ccc(S(=O)(=O)N(CCCN2CCOCC2)Cc2cccs2)cc1,-4.3,-35.7%,12.2%,9.6,u,-20.8%
COc1c(C)cc(C(=O)C2CCCN(Cc3ccc(Oc4ncccn4)cc3)C2)cc1C (centres undefined),1.2,-2.5%,-29.1%,-9.9,u,0.3%
CCN1C(=Nc2ccc(Cl)cc2)SC/C1=C\C(=O)OC,21.8*,-5.9%,u,19.9,-23.0%,1.2%
O=C(NCCc1ccccc1)c1ccc(Cl)cc1[N+](=O)[O-],27.4*,-4.7%,105.9%,67.3*,71.8%,-2.0%
